Screens: PubChem BioAssay, National Center for Advancing Translational Sciences (NCATS)
Rows were chosen to be rich in hits. Some 19% of all compounds tested hit in one or more screens of this group.
KB-V1 cytotox – qHTS assay for MDR1-selective chemotherapeutics: Primary screen using the drug-selected MDR subline cells KB-V1 | KB-V1 MDR cells viability, CellTiter-Glo, 72 h | Potency, µM (titrated, usually from 46.1 µM), usual class: cytotoxic | 400,000 tested, 3.4% active; further: nearly all actives have a fitted effect of over 60% in size
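Potencies derive from concentration-effect curves fitted to normalized luminescence (CellTiter-Glo) of KB-V1 cells treated for 72 h at 37 degrees C in phenol-red-free DMEM containing 10% FBS.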
KB-3-1 cytotox – qHTS assay for MDR1-selective chemotherapeutics: Primary screen using the parental adenocarcinoma cell KB-3-1; Potency, µM (top dose mostly 46.1 µM), most hits filed as cytotoxic; 400,000 tested, 1.4% active; KB-3-1 viability, CellTiter-Glo ATP luminescence, 72 h; further: nearly all actives have a fitted effect of over 60% in size
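Luminescent ATP read-out (CellTiter-Glo) measures survival of drug-naive KB-3-1 cells after 72 h compound exposure at 37 °C. Titration series was screened from lowest to highest concentration, with DMSO vehicle plates as background controls.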
HT1080-NT tox – qHTS for induction of synthetic lethality in tumor cells producing 2HG: qHTS for the HT-1080-NT fibrosarcoma cell line; HT-1080-NT fibrosarcoma viability, CellTiter-Glo ATP luminescence, 48 h; AID 686970, 2013; Potency, µM (titrated, usually from 46.1 µM), for inactives: top-dose activity, negative = less viability, most hits filed as cytotoxic; 360,000 tested, 1.6% active;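 further: NT is the 2HG producing partner of a matched IDH1 knockdown line; 0% = DMSO-treated cells and -100% = media-only wells without cells; nearly all actives have a fitted effect of over 55% in size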
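Read-out is CellTiter-Glo luminescence after 10 minutes at room temperature, following 48 hours' compound treatment of HT-1080-NT cells (750 cells/well, RPMI, 5% FBS, 37 degrees C).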
DT40 TDP1 no CPT – qHTS for Inhibitors of human tyrosyl-DNA phosphodiesterase 1 (TDP1): qHTS in cells in absence of CPT; Potency, µM (top dose mostly 46.2 µM), inactives show at the top dose activity change, negative = growth inhibition, most hits filed as inhibitors; DT40 Tdp1-/- hTDP1 cells, no CPT, ATP luminescence, 48 h; 420,000 tested, 15% active; AID 686978, 2013; further: nearly all actives have a fitted effect of over 55% in size
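Growth kinetics read by CellTiter-Glo luminescence after ≥48 hr at 37 °C. Cells: DT40 Tdp1-/- stably carrying human TDP1, 400 per well, compound exposure in the absence of CPT (DMSO vehicle).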
DT40 TDP1 CPT – qHTS for Inhibitors of human tyrosyl-DNA phosphodiesterase 1 (TDP1): qHTS in cells in presence of CPT; chicken DT40 Tdp1-/-;hTDP1 cells + 20 nM CPT, ATP luminescence, 48 h; Potency, µM (highest dose often 46.2 µM), without a hit: at the highest dose activity change, negative = growth inhibition, usual class: inhibitors; 420,000 tested, 12% active; further: nearly all actives have a fitted effect of over 55% in size
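Cell growth measured by CellTiter-Glo luminescence after a minimum 48 h, 37 C compound exposure with 20 nM CPT in Tdp1-knockout DT40 cells stably expressing hTDP1, seeded 400/well; qHTS titration format.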
HT1080 IDH1KD tx – qHTS for induction of synthetic lethality in tumor cells producing 2HG: qHTS for the HT-1080-IDH1KD cell line. HT-1080 IDH1 knockdown viability, ATP luminescence, 48 h. Potency, µM (series often up to 46.1 µM), inactives show at the highest dose activity, negative = toxicity, hits mostly cytotoxic. 360,000 tested, 2% active;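 further: 0% = DMSO wells and -100% = cell-free medium wells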
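% activity derives from luminescence (CellTiter-Glo), normalised to DMSO and no-cell wells. HT-1080-IDH1KD cells, 750/well, had 48 h compound exposure at 37 °C.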
* = called active by the depositor; i = inactive; u = inconclusive; x = not tested or not shown; [ ] = dose if it differs, or a comment. The call rests on the fitted dose curve; in most records, active means well fitted curve in the direction sought with a large enough effect; inconclusive means small, poorly fitted or top-dose-only effect, or another doubt; inactive means no such curve, though single readings can be large; an effect the other way counts as inactive or inconclusive. Unless noted, on the % scale 0 is the no-effect control and ±100 the full control effect; potency means the concentration at half of the fitted maximal effect.

SMILES	KB-V1 cytotox	KB-3-1 cytotox	HT1080-NT tox	DT40 TDP1 no CPT	DT40 TDP1 CPT	HT1080 IDH1KD tx
Cc1cc(NC(=O)CSc2nnc(-c3ccccc3Cl)o2)no1	i	i	-30%	-9%	-12%	0%
O=C(NCc1cccs1)C1CCN(C(=O)N2CCOc3ccccc32)CC1	i	i	x	-7%	-22%	x
O=C(c1cc(-c2cccnc2)nc2ccc(Cl)cc12)N1CCN(S(=O)(=O)c2cccs2)CC1	u	u	-6%	16µM*	u	-16%
CC(Sc1nnc(CN2CCCC2)n1Cc1ccccc1)C(=O)Nc1ccc(F)cc1 (configuration not stated)	i	i	-17%	-9%	-29%	-5%
Cc1ccc(C(=O)NCCc2nc3ccccc3[nH]2)cc1[N+](=O)[O-]	i	i	-3%	u	-3%	-17%
CCn1c(SCC(=O)Nc2nc(-c3ccc(C)cc3)cs2)nnc1-c1ccccc1	2.6µM*	u	-29%	18µM*	u	-23%
Cc1c(C(=O)NCCSCc2ccc(F)cc2)cnn1-c1ccc(Cl)cc1	u	i	-20%	u	-13%	-1%
OCC[C@@H]1C[C@H](O)[C@@H](O)[C@@]2(OCc3cc(C(F)(F)F)ccc32)O1	i	u	14%	-18%	-3%	9%
O=C(Nc1ccc2nc(-c3ccco3)c(-c3ccco3)nc2c1)NC1CC1	u	i	-6%	23µM*	21µM*	-12%
O=C1CCCc2[nH]c(=O)c(C(=O)NCc3ccccc3)cc21	i	i	x	-19%	-19%	x
COc1ccccc1NC(=O)c1ccc(NC(=O)CN(C)Cc2ccccc2F)cc1	i	i	-19%	23µM*	-8%	-11%
CN1c2ccccc2C2(C)CCCC3=Cc4cc([N+](=O)[O-])cc([N+](=O)[O-])c4OC312 (configuration not stated)	u	u	-1%	23µM*	15µM*	-5%
COc1ccc(CN(C(=O)CSc2nnc(-c3ccc(F)cc3)o2)c2ccc(F)cc2)cc1	21µM*	i	1%	21µM*	23µM*	-7%
COc1ccc(/C=C/c2nc(C#N)c(N3CCCCC3)o2)cc1OC	i	i	x	16µM*	23µM*	x
CCCCN1C[C@H](CSC)[C@@H](CC(=O)Nc2ccc(Br)cc2)C1=O	u	i	0%	23µM*	u	-1%
CC(=O)Nc1sc(C)c(C)c1C(=O)OCC(=O)Nc1ccccc1	i	i	5%[9.24 µM]	-17%	u	-3%
N#C/C(=C\c1cccc(Br)c1)C(=O)N1CCCCC1	u	u	23µM*	12µM*	13µM*	16µM*
CCN(CC)C(=O)n1cnc(-c2ccccc2)c1-c1ccccc1	21µM*	i	12%	u	u	11%
Clc1ccc(/C=N\Nc2ccccc2)cc1	i	i	u	-26%	-19%	u
CCOC(=O)N1CCN(C(=O)CCSc2ccc(Cl)cc2)CC1	23µM*	i	7%	-30%	-13%	9%
O=S(=O)(Nc1ccc(Cl)cc1NS(=O)(=O)c1ccccc1)c1ccccc1	i	i	u	u	u	u
CCn1c(NCc2cc(OC)ccc2OC)nc2ccccc21	i	i	-5%	u	-1%	-4%
CCn1ccc2cc(S(=O)(=O)N3CCC(C(=O)NCc4cccc(Cl)c4)CC3)ccc21	i	i	x	u	u	x
